# Screening data: PubChem BioAssay, National Center for Advancing Translational Sciences (NCATS)
# Tau fibril ThT = qHTS for Inhibitors of Tau Fibril Formation, Thioflavin T Binding; Microtubule-associated protein tau (Homo sapiens), P10636; recombinant tau K18 P301L, heparin-induced fibrillization, ThT fluorescence; Potency, µM (top dose mostly 57.4 µM), for inactives: top-dose activity, negative = inhibition, actives largely listed as inhibitors; 2.1% of 270,000 active; AID 1460, 2008; note: potency is the fitted concentration of half-maximal effect; nearly all actives have a fitted effect of over 55% in size
# Target sequence (P10636 561-689 P618L limits assumed): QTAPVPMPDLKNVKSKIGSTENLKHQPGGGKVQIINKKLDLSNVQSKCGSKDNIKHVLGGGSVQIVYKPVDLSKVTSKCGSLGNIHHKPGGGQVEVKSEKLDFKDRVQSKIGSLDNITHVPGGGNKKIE
#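 Recombinant human tau K18 fragment […] carrying P301L, 15 uM unlabeled plus 0.24 uM Alexa 594-labeled, was fibrillized with 20 uM heparin in 100 mM sodium acetate pH 7 for 6 hr at 37 C; 30 uM ThT fluorescence read after 1 hr.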
# KDM4E inh = qHTS Assay for Inhibitors of Human Jumonji Domain Containing 2E (JMJD2E); Lysine-specific demethylase 4E (Homo sapiens), B2RXH2; JMJD2E catalytic domain, FDH-coupled NADH fluorescence (FDH is formaldehyde dehydrogenase); Potency, µM (doses to about 57.1 µM), for the others: at the top dose activity change, negative = inhibition, most hits filed as inhibitors; 1.6% of 230,000 active; AID 2147, 2009; active = well fitted inhibition curve with a large enough effect, not every such curve was filed as active; inconclusive = small, poorly fitted or top-dose-only effect, or another doubt; inactive = no such curve, though single readings can be large or run the other way;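 note: potency is the fitted concentration of half-maximal effect; 0% = wells with enzyme and -100% = buffer wells without enzyme; nearly all actives have a fitted effect of over 50% in size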
# Target sequence (B2RXH2 1-337 limits assumed): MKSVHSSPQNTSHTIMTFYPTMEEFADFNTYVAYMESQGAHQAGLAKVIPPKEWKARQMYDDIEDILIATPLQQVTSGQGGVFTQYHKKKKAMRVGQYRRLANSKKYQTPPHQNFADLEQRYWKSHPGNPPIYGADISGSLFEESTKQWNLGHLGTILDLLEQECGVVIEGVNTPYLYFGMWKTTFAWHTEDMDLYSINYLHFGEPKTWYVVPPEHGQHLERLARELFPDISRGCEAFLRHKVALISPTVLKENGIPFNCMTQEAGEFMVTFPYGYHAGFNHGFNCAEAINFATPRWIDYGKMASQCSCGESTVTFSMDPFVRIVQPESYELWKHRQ
# NPSR antagonist = qHTS Assay for Antagonists of the Neuropeptide S Receptor: cAMP Signal Transduction; Potency, µM (titrated, usually from 38.3 µM), inactives show at the highest dose activity change, negative = inhibition, usual class: inhibitors; Q6W5P4; CHO-NPSR cells, cAMP TR-FRET, antagonist mode; 1% of 220,000 active; note: potency is the fitted concentration of half-maximal effect; nearly all actives have a fitted effect of over 50% in size
# Tau fluor cs = Counterscreen qHTS for Inhibitors of Tau Fibril Formation, Fluorescence Polarization. Potency, µM (doses to about 57.7 µM), without a hit: at the highest dose activity change, negative = decrease. AID 1463, 2008. tau K18 P301L Alexa594 fluorescence, heparin fibrillization. 0.93% of 280,000 active; note: potency is the fitted concentration of half-maximal effect; nearly all actives have a fitted effect of over 55% in size
#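 Human tau K18 P301L (15 uM unlabeled, 0.24 uM Alexa 594-labeled) in 100 mM sodium acetate pH 7 with 20 uM heparin, 6 hr at 37 C. ThT 30 uM added, 1 hr ambient; Alexa 594 FP and total fluorescence read at 555/632 nm.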
# PNC assembly inh = High Content Assay for Compounds that inhibit the Assembly of the Perinucleolar Compartment; activity change (PNC), negative = inhibition, % at 10 µM; PC3M PTB-GFP, PNC prevalence imaging, 16 h; hits give low values; 3.1% of 140,000 active;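 active = readout at or below -70, meaning at least 70% loss of cells showing the perinucleolar compartment, a nuclear body marking cancer cells; inconclusive = readout between -30 and a set limit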;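 note: plate controls were DMSO wells for no effect and camptothecin positive control wells for full effect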
#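 PC3M cells stably expressing PTB-GFP, 750–1000 cells/well, treated 16 h at 37 °C with compound (23 nl of library stock), in duplicate. After paraformaldehyde fixation and Hoechst stain, imaged at 20x; PNC prevalence scored by image analysis.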
# Tau FP inhib = qHTS for Inhibitors of Tau Fibril Formation, Fluorescence Polarization; Microtubule-associated protein tau (Homo sapiens), P10636; K18 P301L tau heparin fibrillization, Alexa594 FP, 6 h; Potency, µM (highest dose often 57.7 µM), for inactives: at the highest dose activity, negative = inhibition, most hits filed as inhibitors; 0.39% of 280,000 active; AID 1468, 2008; note: potency is the fitted concentration of half-maximal effect; nearly all actives have a fitted effect of over 55% in size
#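 Read-out: fluorescence polarization of Alexa 594-labeled tau (0.24 uM), 555 nm excitation, 632 nm emission. Mixtures held 15 uM unlabeled K18 P301L, compound and 20 uM heparin, pH 7 acetate buffer, incubated 6 hr at 37 C.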
# * hit, by the source's call; ? = inconclusive; / = no result shown; [ ] = another dose, or the depositor's remark. In the library only some 5.1% were active in any assay of this set; here they are far more common. Unless noted, calls come from the whole dose curve; as a rule, active = well fitted curve in the direction sought with a large enough effect; inconclusive = small, poorly fitted or top-dose-only effect, or another doubt; inactive = no such curve, though single readings can be large; an effect the other way counts as inactive or inconclusive. Unless noted, % is set by controls: 0 for no effect and ±100 for the full control effect.
SMILES,Tau fibril ThT,KDM4E inh,NPSR antagonist,Tau fluor cs,PNC assembly inh,Tau FP inhib
CCOc1ccc(-c2nnc(SCC(=O)Nc3cc(C)ccc3OC)o2)cc1,-12%,/,/,-6%,/,-8%
O=c1cc(-c2ccccc2)oc2cc(O)cc(O)c12,?,?,/,-14%,/,?
N#Cc1c(/N=C/c2cccs2)sc2c1CCC2,2.8µM*,-2%,-20%[46.1 µM],-23%,36,-3%
Cc1nn2c(=O)cc(COC(=O)C(c3ccccc3)c3ccccc3)nc2s1,-9%,/,/,-9%,/,-8%
CC(NC(=S)N1CCOCC1)c1ccccc1 (centres undefined),4%,-2%,7%,7%,-121*,2%
COc1ccc(-c2cc(C(F)(F)F)nc(SCCC(=O)Nc3cccc(O)c3)n2)cc1,2%,/,/,?,/,14µM*
COc1cccc(N=Nc2c(N)[nH]n3c(=O)c4c(nc23)CCCC4)c1,1.4µM*,-4%,54%,?,/,3%
Cc1cc(C)c(NC(=O)NC2CCCCC2)c(C)c1,-3%,6%,13%,-1%,-113*,-4%
CNC(=O)c1c(N)sc2c1CCCCC2,18µM*,?,-4%[46.1 µM],-29%,?,?
CCC(C)(C)n1nnnc1C(c1ccncc1)N1CCC(C)CC1 (centres undefined),1%,21%,-1%,-1%,-119*,-5%
COc1cc(OC)c(-c2nn3c(-c4ccncc4)nnc3s2)cc1OC,-14%,6%,-12%[46.1 µM],-4%,-136*,3%
COc1ccc(OC)c(C2C(C#N)=C(N)Oc3c2c(C)nn3-c2cccc(Cl)c2)c1 (centres undefined),13µM*,?,-16%[46.1 µM],?,-16,-1%
Cc1cc(/C=N/n2cnnc2)c(O)c([N+](=O)[O-])c1,4µM*,-1%,-15%,-6%,-118*,11%
COc1ccccc1-n1c(C)c2c(OC)cccc(=O)c2c1C,?,?,8%,-9%,?,-4%
O=C(C1=C[C@@H]2[C@H]3C(=O)N(c4ccccc4Cl)C(=O)[C@H]3[C@@H](C(=O)c3ccc(Cl)cc3)N2C=C1)c1ccccc1,22µM*,?,-3%,?,1,-9%
Cc1cc(C)c2ccc(N)nc2c1O,-2%,25µM*,-12%[46.1 µM],-4%,-23,4%
COc1ccc(C(=O)Nc2cc(S(=O)(=O)c3ccc(Cl)cc3)c(O)c(C)c2C)cc1,0%,/,/,-30%,/,-10%
C[C@@H](C(=O)Nc1ccc2ccccc2c1)[C@@H]1C[C@@]1(C)[C@@H](NS(=O)(=O)c1ccc2ccccc2c1)c1ccccc1,-4%,14µM*,/,-23%,/,?
COc1ccc(CC(=O)NCc2nnc(SCc3ccc(C)cc3)n2C)cc1,3%,-2%,9%,5%,-92*,0%
CCC(=O)OCc1cnc(C)c2oc(=O)c(C(=O)Nc3ccc(CC)cc3)cc12,?,/,/,-16%,/,0%
COC(=O)c1ccccc1NC(=O)CSc1nc(O)cc(=O)n1C1CCCC1,?,8%,?,-8%,-89*,-2%
O=C(CC(=O)NC1CCCCC1)N/N=C/c1ccccc1Cl,8%,12%,17%,9%,34,6%
O=[N+]([O-])c1cccc(/C=N\N=C2c3ccccc3-c3ccccc32)c1O,5µM*,-5%,-27%[46.1 µM],?,?,8%
CCOc1ncccc1C(=O)Oc1ccc2c(c1)OCO2,-14%,1%,1%[46.1 µM],-19%,4,-10%
Cc1occc1C(=O)Nc1sc2c(c1C(N)=O)CCCCC2,?,?,-20%[46.1 µM],-15%,-23,6%
SMILES,Tau fibril ThT,KDM4E inh,NPSR antagonist,Tau fluor cs,PNC assembly inh,Tau FP inhib
CCCOc1cccc(C(=O)Nc2ccc(-c3nc4ccccc4o3)cc2)c1,7%,/,/,-9%,/,?
Cc1ccc(S(=O)(=O)Nc2ccc(NC(=O)Nc3ccc(F)cc3F)cc2)cc1,-5%,1%,-39%,11µM*[quencher],-17,?
Cc1cccc2[nH]c3c(N4CC=C(c5ccc(F)cc5)CC4)ncnc3c12,?,?,31%,14µM*[quencher],/,?
Cc1cccc(NC(=O)Cn2cc(C(=O)C3CCCCC3)c3ccccc32)c1C,12%,/,/,-3%,/,-1%
COc1ccc(C(=O)NCC(c2ccc(N(C)C)cc2)N2CCCC2)c(OC)c1 (centres undefined),-3%,/,/,0%,/,4%
COC(=O)C1=C(C(=O)OC)[C@@H]2Nc3ccccc3[C@@]23C[C@@H](C(=O)OC)N(S(=O)(=O)c2ccc(C)cc2)C3=N1,0%[11.5 µM],3%[11.4 µM],/,-8%[11.6 µM],/,-2%[11.6 µM]
O=C(O)c1ccc2nc(-c3ccco3)c(-c3ccco3)nc2c1,7.9µM*,2%,-7%,?,/,10µM*
N#CC(C#N)=C1C=C2C=C(N3CCCCC3)CCC2CC1 (centres undefined),?,-29%,-32%,?,-118*,-13%
CC[n+]1c(C)sc2c(C)cc(C)cc21,?,-14%,-6%[46.1 µM],-19%,-99*,?
CCC12CN3CC(CC)(CN(C1)C3c1cccc(OC)c1O)C2=O (centres undefined),5%,/,/,-2%,/,5%
O=C(CSc1nc2c([nH]c3ccccc32)c(=O)n1-c1cccc(C(F)(F)F)c1)N1CCCC1,8%,/,/,8%,/,-6%
COC(=O)C1CCN(Cc2ccc(C)cc2)CC1,-6%,-1%,2%[46.1 µM],-5%,2,-5%
CCOC(=O)Cc1ccc(NC(=O)Nc2cccc(OCc3cc(=O)n4cc(C)ccc4n3)c2)cc1,11%,/,/,-8%,/,?
Nc1c(C(=O)Nc2ccc(Br)cc2)sc2nc(-c3ccncc3)ccc12,?,/,/,?,/,3%
CCn1c(=S)[nH]c2c(c1=O)C(C)(C)Cc1ccccc1-2,-7%,-5%,?,-20%,/,-6%
Cc1ccc2scc(N3CCc4ccccc4C3)c(=O)c2c1,7.1µM*,/,/,?,/,?
CCc1ccc(CNCc2c(C(=O)O)n(Cc3cccc(F)c3)c3cc(OC)ccc23)cc1,-2%,/,/,-3%,/,6%
Cc1nc(S/C(=C/c2ccc(-c3ccc(Cl)cc3)o2)C(=O)O)n[nH]1,2µM*,-15%,-10%[46.1 µM],?,?,6%
